Screening data (PubChem)
Hits are enriched below; roughly 3.5% of the tested compounds scored in any of these assays.
FBW7 activator: human FBW7 E3 ligase activation, primary screen; Q969H0; AlphaScreen FBW7–phospho-cyclin E peptide binding, activator screen; hit rate 0.13% among 650,000; normalized activity (activation), % at 26.1 µM; in the data active = normalized activity above about 1.9%;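 also: purified mutant Fbw7 with reduced substrate affinity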
GPR151 activ: human GPR151 activation; Q8TDV0; PathHunter beta-arrestin GPR151 cells, luminescence; activation, % at 11.2 µM; hit rate 1% among 650,000; in the data active = activation above about 4.9%;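 also: 0% = median of compound wells and 100% = cells with positive control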
Target sequence (Q8TDV0 whole entry, looked up): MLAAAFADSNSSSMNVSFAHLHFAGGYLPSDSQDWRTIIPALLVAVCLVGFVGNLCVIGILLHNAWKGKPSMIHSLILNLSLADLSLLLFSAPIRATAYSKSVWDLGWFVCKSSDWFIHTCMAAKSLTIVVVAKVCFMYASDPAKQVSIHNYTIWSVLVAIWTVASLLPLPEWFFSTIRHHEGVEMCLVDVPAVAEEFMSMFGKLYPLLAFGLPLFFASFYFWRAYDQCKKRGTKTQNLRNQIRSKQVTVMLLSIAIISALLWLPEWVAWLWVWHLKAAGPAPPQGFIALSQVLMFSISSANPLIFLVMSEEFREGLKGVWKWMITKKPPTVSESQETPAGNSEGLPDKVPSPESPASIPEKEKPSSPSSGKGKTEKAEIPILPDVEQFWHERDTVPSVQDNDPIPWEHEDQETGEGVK
MITF primary: human MITF inhibition, primary screen | O75030 | AlphaScreen MITF homodimerization, bead proximity signal | inhibition, % at 2.6 µM | hit rate 0.91% among 650,000 | AID 1259374; in the data active = inhibition above about 50%;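 also: 0% = vehicle wells with protein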
TEAD-YAP block: TEAD-YAP interaction inhibition. inhibition, % at 9.12 µM. hit rate 1.4% among 640,000. HEK-TIYL cells, TEAD-Gal4/YAP UAS-luciferase luminescence; in the data active = inhibition above about 32%;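 also: 0% = median of test compound wells and 100% = reference inhibitor wells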
* hit, by the source's call.

SMILES	FBW7 activator	GPR151 activ	MITF primary	TEAD-YAP block
Cc1cc(C)c2c(c1)CC(C)(C)C(=O)C2=O	0	0	6	3
O=C(O)CC/C(=N\N=C(/CCC(=O)O)c1ccccc1)c1ccccc1	1	0	-5	4
Cn1cc(-c2ccnc(NC(=O)Cc3ccc4c(c3)OCO4)c2)cn1	-1	1	2	34*
CCN(CC)c1ccc(/C=N/Nc2ccccc2[N+](=O)[O-])c(O)c1	0	1	2	40*
COc1ccc(-n2nnnc2-c2cccc(OC)c2)cc1	0	3	10	58*
COc1ccccc1NC(=O)CSc1nc2cc3c(cc2cc1C#N)OCCO3	1	-1	23	62*
c1ccc(CNc2ccc3ncc(-c4ccc5c(c4)OCO5)n3n2)nc1	0	1	7	58*
CC(=O)c1cccc(NC(=O)Nc2ccc(C)cc2[N+](=O)[O-])c1	0	0	-3	-5
COc1ccccc1-n1c(SCC(=O)Nc2nc(C)cs2)nnc1-c1ccccn1	0	-1	-3	23
O=[N+]([O-])c1ccc(Oc2ccc(S(=O)(=O)Nc3ccccc3)cc2)cc1	0	1	-11	24
O=C1C(=C2C=CN(CCc3ccccc3)C=C2)C(=O)c2ccccc21	0	-1	-7	-65
CC(=O)Nc1ccc(CN2Cc3cc(Cl)ccc3OC(C)C2)s1 (stereo unspecified)	0	0	1	-6
Cc1ccc2nc(-c3ccc(NC(=S)NC(=O)c4oc5ccccc5c4C)cc3)oc2c1	0	1	-14	-16
Cc1ccc(OC(=O)N2CCN3C(=O)[C@H](Cc4c[nH]c5ccccc45)NC(=O)[C@H]3C2)cc1	0	-1	5	-17
O=C(c1ccccc1)N1C(=O)c2ccccc2C1=O	2.5*	1	26	-4
COc1ccc(C(=O)c2oc3ccc(N)cc3c2C)cc1	1	1	-5	52*
COc1ccccc1N1CCN(C(=O)COc2ccc(Br)cc2)CC1	0	0	10	6
CCc1ccc(-c2nc(CSCC(=O)N3CCN(CC)CC3)c(C)o2)cc1	0	0	-7	37*
CC(=O)c1ccccc1-c1ccc2c(c1)CC(CNC(=O)c1ccc3c(c1)OCCO3)O2 (stereo unspecified)	0	1	-21	37*
COC(=O)c1sccc1NC(=S)Nc1ccc(F)cc1	0	0	-5	-4
COc1ccc(CCNc2nc(Nc3cc(OC)c(OC)c(OC)c3)nc3nc[nH]c23)cc1	0	3	12	61*
CCOC(=O)c1[nH]c(C)c(C(=O)Nc2cc(F)ccc2F)c1C	0	0	15	42*
CC1=C(C(=O)Nc2nc3ccccc3s2)C(c2cccc([N+](=O)[O-])c2)C2=C(CC(C)(C)CC2=O)N1 (stereo unspecified)	0	-1	13	-3
Cc1ncn(-c2ccc(Nc3ncc(Cl)c(-c4cnn(C)c4)n3)cc2)n1	0	-1	-16	72*
COc1ccc(/C=N/NC(=O)C2CC(=O)N(c3ccc(Br)cc3)C2)cc1 (stereo unspecified)	0	0	12	12
SMILES	FBW7 activator	GPR151 activ	MITF primary	TEAD-YAP block
CCSCCOC(=O)C1=C(C)NC2=C(C(=O)CC(C)(C)C2)C1c1ccc(Cl)c([N+](=O)[O-])c1 (stereo unspecified)	0	-2	-18	1
COc1ccc(S(=O)(=O)NC2CCCCC2)cc1	0	-2	22	-8
CCC(C)c1ccc(NC(=O)CSc2nnc3c4ccccc4n(CCc4ccccc4)c3n2)cc1 (stereo unspecified)	0	0	0	3
Cc1cccc(-c2cc(C(=O)N3CCN(c4ccc([N+](=O)[O-])cc4)CC3)c3ccccc3n2)c1	0	0	13	3
O=C(Cn1nc(-c2ccc3c(c2)OCCO3)ccc1=O)Nc1cccc2c1CCCC2	0	-1	-2	2
O=c1[nH]c(=O)n(-c2ccccc2Cl)c(O)c1/C=C1\C=CC=N1	0	-1	11	61*
CCOC(=O)C(C)CC(C)C(=O)N1CCOCCOCCOCC1 (stereo unspecified)	0	1	6	2
CCOc1ccc(Nc2nc(-c3cc(OC)c(OC)c(OC)c3)nc3ccccc23)cc1	0	0	1	40*
CN(C)C(=O)COC(=O)c1ccc(N)c([N+](=O)[O-])c1	0	1	-7	-5
Clc1ccc(Nc2nc3nonc3nc2N2CCCCC2)cc1	0	1	16	33*
CCn1c2ccccc2c2cc(CN3CCN(Cc4cc(OC)ccc4O)CC3)ccc21	0	-1	62*	-18
Cc1ccc(C(=O)Nc2ccc(NC(=O)C(F)(F)F)cc2)cc1	0	-1	14	56*
Cc1ccc(OCC(=O)Nc2cccc3ccccc23)c(Br)c1	0	2	7	4
COC(=O)N/N=C\c1c(C)nn(-c2ccccc2)c1Cl	0	0	0	-35
COc1cccc(C2=CC(c3ccc(OC)cc3OC)n3nnnc3N2)c1 (stereo unspecified)	0	3	2	48*
COc1ccc(C2=NN(C(=O)c3cc(OC)c(OC)c(OC)c3)C(c3cccc([N+](=O)[O-])c3)C2)cc1OC (stereo unspecified)	0	0	-1	37*
Cc1ccccc1-n1nc2c(c1NC(=O)CCC1CCCC1)CSC2	0	2	10	-1
OCCN1CCN(C(c2cccs2)c2ccc3cccnc3c2O)CC1 (stereo unspecified)	0	1	26	87*
CC(C)c1ccc(CNC(=O)C(=O)NCc2cccnc2)cc1	0	0	-12	47*
COc1ccc(Cc2nnc(N/N=C/c3cc([N+](=O)[O-])ccc3O)[nH]c2=O)cc1OC	0	2	115*	-2
O=C(CCc1ccccc1)Nc1ccc(Cc2ccncc2)cc1	0	2	0	40*
COc1ccc(OC)c(/C=N/N=C2\NC(=O)C(C)S2)c1 (stereo unspecified)	0	0	8	-7
Cc1cc(SCC(=O)NCc2ccc(F)cc2)nc(=O)[nH]1	0	-1	-8	2
COc1ccccc1Cc1nc2cc(C)c(C)cc2[nH]c1=O	0	1	7	7
Nc1c(C(=O)Nc2ccc(Cl)cn2)sc2nc3c(cc12)CCC3	0	4	12	94*
N#Cc1sc(NC(=O)c2ccc(F)c(F)c2)nc1Cl	0	-12	-3	26
CN1Cc2ccccc2CC1C(=O)NCC1Cc2cc(F)cc(-c3cncnc3)c2O1 (stereo unspecified)	0	2	15	7
Cc1oc(-c2ccccc2Cl)nc1CS(=O)CC(=O)NCc1ccc2c(c1)OCO2 (stereo unspecified)	3.9*	-1	18	10
